Sfp inh = inhibitors of Bacillus subtilis Sfp phosphopantetheinyl transferase; 310,000 tested, 3.5% active; AID 1490; Biochemical Sfp PPTase activity, qHTS; Q9F4F7; Potency, µM, without a hit: largest response in the series, negative = inhibition, actives largely listed as inhibitors;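 further: the enzyme is Sfp with the accession as filed and its product quenches rhodamine fluorescence; 0% = enzyme reaction without inhibitor and -100% = no enzyme wells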
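Fluorescence-quenching assay with 15 nM Sfp, 5 uM rhodamine-CoA and 12.5 uM BHQ-2-labelled ybbR peptide in pH 7.6 Hepes/MgCl2 buffer. Enzyme was pre-incubated with compound for 15 min at room temperature. Rate was taken from the 30-min fluorescence change (525/598 nm).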
L3MBTL1 block = inhibitors of human L3MBTL1. Q9Y468. AlphaScreen L3MBTL1–H3K9me1 peptide binding. Potency, µM (highest dose often 57.1 µM), for inactives: at the highest dose activity, negative = inhibition, most hits filed as inhibitors. 230,000 tested, 0.66% active; further: on the % scale 0 is the no-effect control and ±100 the full control effect; nearly all actives have a fitted effect of over 60% in size
Target sequence (Q9Y468 whole entry, looked up): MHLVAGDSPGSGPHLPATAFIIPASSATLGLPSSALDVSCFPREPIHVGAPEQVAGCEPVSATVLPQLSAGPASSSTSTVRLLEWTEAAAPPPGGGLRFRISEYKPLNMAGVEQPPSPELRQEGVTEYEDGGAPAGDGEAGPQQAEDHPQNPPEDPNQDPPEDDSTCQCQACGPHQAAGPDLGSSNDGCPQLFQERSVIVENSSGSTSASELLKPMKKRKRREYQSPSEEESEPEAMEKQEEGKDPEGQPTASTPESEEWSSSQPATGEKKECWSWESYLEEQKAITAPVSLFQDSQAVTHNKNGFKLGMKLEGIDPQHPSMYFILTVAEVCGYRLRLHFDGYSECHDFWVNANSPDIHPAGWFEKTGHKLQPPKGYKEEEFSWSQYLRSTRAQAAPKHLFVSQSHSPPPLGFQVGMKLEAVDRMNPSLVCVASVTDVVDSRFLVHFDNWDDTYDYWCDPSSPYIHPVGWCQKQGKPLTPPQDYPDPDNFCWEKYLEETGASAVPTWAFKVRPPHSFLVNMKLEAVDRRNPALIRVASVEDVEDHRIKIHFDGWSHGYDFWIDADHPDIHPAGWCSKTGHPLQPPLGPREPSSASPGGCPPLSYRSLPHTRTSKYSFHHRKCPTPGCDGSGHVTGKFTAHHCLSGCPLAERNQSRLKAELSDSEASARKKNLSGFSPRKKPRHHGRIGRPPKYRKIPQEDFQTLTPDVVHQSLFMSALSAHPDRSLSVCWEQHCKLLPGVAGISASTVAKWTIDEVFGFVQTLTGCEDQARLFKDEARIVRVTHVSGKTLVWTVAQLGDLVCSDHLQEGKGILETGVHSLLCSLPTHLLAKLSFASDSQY
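AlphaScreen assay: L3MBTL1 (50 nM final) was preincubated 30 min at room temperature with biotinylated H3(1-15)K9me1 peptide (75 nM final), then 30 min with library compounds; streptavidin donor and nickel chelate acceptor beads (10 ug/mL final) added, 30 min dark.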
HP1b binding inh = inhibitors of HP1-beta chromodomain binding to methylated histone tails; AID 540317; AlphaScreen HP1-beta / biotin-H3K9me3 peptide binding; 390,000 tested, 0.56% active; Potency, µM (highest dose often 114 µM), without a hit: at the top dose activity change, negative = inhibition, actives largely listed as inhibitors; further: nearly all actives have a fitted effect of over 70% in size
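Compound inhibition of the preformed complex between 50 nM HP1-beta and 50 nM biotinylated H3K9me3 peptide was read by AlphaScreen. Buffer was PBS pH 7.4 with 0.01% Tween-20. Incubations ran 30 min at room temperature, with 10 ug/mL donor/acceptor beads.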
BAZ2B inh = inhibitors of human BAZ2B bromodomain; Q9UIF8; AlphaScreen BAZ2B-H3K14Ac peptide displacement; Potency, µM (series often up to 114 µM), for the others: at the highest dose activity change, negative = inhibition, most hits filed as inhibitors; 360,000 tested, 4.4% active; further: on the % scale 0 is the no-effect control and ±100 the full control effect; nearly all actives have a fitted effect of over 60% in size
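BAZ2B 50 nM plus b-H3(5-23)K14Ac 50 nM, PBS pH 7.4/0.01% Tween-20, 30 min RT; compound added (max 110 uM), 30 min RT; streptavidin donor/Ni-chelate acceptor beads 10 ug/mL final, 20 min dark; AlphaScreen read.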
G9a inh = inhibitors of human histone lysine methyltransferase G9a; Q96KQ7; G9a H3K9 monomethylation, AlphaScreen, 2 h; Potency, µM (doses to about 102 µM), inactives show at the highest dose activity, negative = inhibition, usual class: inhibitors; 350,000 tested, 8.8% active; further: on the % scale 0 is the no-effect control and ±100 the full control effect; nearly all actives have a fitted effect of over 75% in size
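G9a (20 nM) was preincubated 15 min with compound, then reacted 2 h at room temperature with 500 nM biotin-H3K9 peptide and 20 µM SAM. Monomethyl-H3K9 detected by AlphaScreen using anti-H3K9me1 antibody.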
JMJD2A Tudor = inhibitors of human JMJD2A Tudor domain | O75164 | AlphaScreen JMJD2A-Tudor / H3K4me3 peptide binding | Potency, µM (top dose mostly 114 µM), inactives show at the top dose activity change, negative = inhibition, usual class: inhibitors | 390,000 tested, 4.4% active | AID 504339; further: on the % scale 0 is the no-effect control and ±100 the full control effect; nearly all actives have a fitted effect of over 50% in size
The depositor's hits bear a star; u = inconclusive; x = no result shown; [ ] = dose if it differs, or a comment. This is a sample that favours compounds with a hit; in the whole collection about 12% have one here. The call rests on the fitted dose curve; in most records, active means well fitted curve in the direction sought with a large enough effect; inconclusive means small, poorly fitted or top-dose-only effect, or another doubt; inactive means no such curve, though single readings can be large; an effect the other way counts as inactive or inconclusive. Potency means the concentration at half of the fitted maximal effect.

SMILES	Sfp inh	L3MBTL1 block	HP1b binding inh	BAZ2B inh	G9a inh	JMJD2A Tudor
CC1(C)CC(=O)C(C=NCCN2CCN(C(=S)NC3CCCCC3)CC2)=C(O)C1	79.4µM*	1.2%	22.0%	11.3%	26.2%[59 µM]	-11.7%
Cc1ccc2[nH]c3c(c2c1)CN(C(=O)CN1CCN(c2cccc(C)c2C)CC1)CC3	1.8%	-15.9%	-18.5%	35.5µM*	u	56.2µM*
CCN(CC)c1ccc(NC(=O)C2CCCN(S(=O)(=O)c3ccc4c(c3)oc(=O)n4C)C2)c(C)c1 (configuration not stated)	x	x	12.0%	-13.5%	u	u
CCN(CC)c1ccc2cc(-c3nc(-c4cccs4)no3)c(=O)oc2c1	x	x	63.1%	45.3%	38.2%[59 µM]	13.2%
Cc1nnc(SCC(=O)Nc2ccc3c(c2)OCCO3)s1	5.8%	21.7%	27.6%	-2.3%	21.0%[59 µM]	-8.6%
COc1ccc(S(=O)(=O)NCC(c2cccnc2)N2CCN(c3ccc(F)cc3)CC2)cc1C (configuration not stated)	1.3%	-6.9%	-16.0%	u	u	u
NS(=O)(=O)c1ccc(NC(=O)CN2CCN(S(=O)(=O)c3cccs3)CC2)cc1	x	-24.0%	5.2%	-7.6%	50.1µM*	-27.0%
O=C(C1=C(O)C(=O)N(c2nccs2)C1c1ccccc1)c1cc2ccccc2o1 (configuration not stated)	5.01µM*	-19.2%	-14.1%	39.8µM*	3.55µM*	-31.7%
Cc1ccc(C(=O)NNC(=O)/C=C\C(=O)O)cc1	u	x	40.2%	u	50.1µM*	-12.0%
COc1ccc(CC(=O)NCc2n[nH]c(=S)n2-c2cccc(Cl)c2)cc1	13.9%	2.9%	43.9%	-20.3%	3.16µM*	50.1µM*
CCOc1ccc(NC(=O)C2CCCN(c3nn4cc(-c5ccc(OC)cc5)nc4s3)C2)cc1 (configuration not stated)	x	x	12.8%	-2.6%	-0.3%[59 µM]	-9.2%
CCOC(=O)c1cc(S(=O)(=O)N2CCN(c3cccc(OC)c3)CC2)[nH]n1	x	x	9.1%[57 µM]	u	u	-31.0%
CCN(CC)CCOc1ccc2c(c1)C(=O)c1cc(OCCN(CC)CC)ccc1-2	11.4%	x	x	x	-43.5%[2.33 µM]	x
CC1SC(=NC(=O)c2ccncc2)NC1=O (configuration not stated)	10.7%	5.5%	4.1%	-19.9%	39.8µM*	-8.2%
CN1CCCN(C2C3CC4CC(C3)CC2C4)CC1 (configuration not stated)	79.4µM*	2.6%	u	u	10µM*	1µM*
CN(Cc1ccco1)c1ccnc(-c2cccc(C#N)c2)n1	u	x	x	x	-35.8%[0.501 µM]	x
CCOC(=O)c1sc(NC(C)=O)nc1C	56.2µM*	x	u	0.6%	u	-13.4%
COc1ccc(-n2c(CNC(=O)c3cccs3)n[nH]c2=S)cc1	1.3%	-9.7%	4.8%	-4.0%	20µM*	22.4µM*
COc1ccc(Nc2cc(C(=O)NCCCN(C)C3CCCCC3)c3ccccc3n2)c(OC)c1	x	x	u	x	u	20µM*
CCN1CCN(C(=S)c2ccc(Br)cc2)CC1	14.1µM*	2.6%	u	-13.1%	10.5%[0.501 µM]	-28.5%
O=C(NNS(=O)(=O)c1ccc([N+](=O)[O-])cc1)C(=O)Nc1cccc(C(=O)O)c1	39.8µM*	x	36.6%	56.2µM*	8.91µM*	u
O=c1c2cc(N3CCOCC3)ccc2[nH]c(=S)n1CCCN1CCCCCC1	-11.0%	-2.8%[11.4 µM]	20.3%	-4.6%	-12.3%[12.7 µM]	-1.1%
Cc1nc2ccccn2c1-c1csc(Nc2ccc(C(=O)O)cc2)n1	-11.3%	x	43.2%	u	u	-32.2%
CC1(C)OC2C(CO)OC(n3cnc4c(=O)[nH]cnc43)C2O1 (configuration not stated)	9.1%	x	x	x	x	x
CCCCn1c(N)c(N(CC(C)C)C(=O)c2ccc(C)o2)c(=O)[nH]c1=O	x	1.2%	15.0%	-3.2%	u	-10.1%
SMILES	Sfp inh	L3MBTL1 block	HP1b binding inh	BAZ2B inh	G9a inh	JMJD2A Tudor
BrC(=C\c1ccccc1)/C=N/N1CCN(c2ccccc2)CC1	44.7µM*	-10.2%	-29.7%	u	20µM*	-29.3%
Cc1ccc2c(c1)c1c(c(=O)n(-c3ccccc3C)c(=O)n1CC(=O)NCCC1=CCCCC1)n2C	x	x	15.7%	-6.2%	-4.6%[59 µM]	-11.7%
Cc1ccc(SCCNC(=O)CN(c2cccc(C)c2C)S(C)(=O)=O)cc1	x	x	1.3%	1.6%	-0.3%[59 µM]	-13.5%
CCn1c2ccccc2c2nnc(SCC(=O)N(C)C3CCS(=O)(=O)C3)nc21 (configuration not stated)	5.0%	3.3%	23.0%	-17.3%	u	-5.7%
Cc1ccc(S(=O)(=O)NCC(c2ccco2)N2CCc3ccccc32)cc1 (configuration not stated)	x	-12.4%	10.3%	u	39.8µM*	u
CC(=O)Nc1ccc(S(=O)(=O)Nc2ccc(N3CCOCC3)cc2)cc1	13.0%	x	21.4%	-8.4%	-43.8%[12.7 µM]	-2.9%
COc1ccc2c(c1)C1=NN(/C(C)=C/C(C)=O)C(c3ccc(F)cc3)C1CC2 (configuration not stated)	-8.5%	3.2%	-14.0%	0.7%	-13.9%[59 µM]	u
C=CCc1ccc(OCC(O)CN2CCN(Cc3ccc(Cl)cc3)CC2)c(OC)c1 (configuration not stated)	-23.8%	-2.2%	11.6%	u	50.1µM*	-20.2%[57.1 µM]
COc1ccc(-n2c(C)cc(/C=N/Nc3nnc(C)n3N)c2C)cc1	31.6µM*	-15.7%	-33.6%	u	11.2µM*	u
COc1cccc(OCCCn2ccnc2)c1	-1.9%	14.9%	29.1%	-2.5%	x	-23.9%
CCOC(=O)C(C)Sc1nc(-c2ccccc2Cl)cc(-c2ccccc2)c1C#N (configuration not stated)	x	x	67.9%	9.9%	13.5%[59 µM]	30.6%
O=C(NCC(c1ccco1)N1CCc2ccccc21)c1cccc([N+](=O)[O-])c1 (configuration not stated)	x	-14.4%	-11.3%	50.1µM*	4.4%[2.33 µM]	56.2µM*
Cc1ccc(C(=O)/C=C/c2c[nH]c3ccccc23)cc1	-14.3%	19.1%	29.8%	u	3.2%[12.7 µM]	-15.7%
COc1cc(/C=C2/C(=N)N3C(c4ccccc4)=CSC3=NC2=O)ccc1OCC(=O)O	7.9%	x	-31.1%	50.1µM*	x	u
CCOC(=O)c1c(-c2ccco2)csc1NC(=O)CSc1nnc(N)s1	25.1µM*	-21.3%	6.0%	u	39.8µM*	-35.6%

Assay outcomes as filed in PubChem BioAssay.
